Hits are enriched below; roughly 0.72% of the tested compounds scored in any of these assays.
RGS4 inh – inhibitors of human regulator of G protein signaling 4; P49798; Transcreener GDP fluorescence polarization, RGS4-accelerated GTP hydrolysis; Potency, µM (top dose mostly 114 µM), for the others: at the highest dose activity change, negative = inhibition, usual class: inhibitors; actives 0.039% (n = 390,000); further: potency means the concentration at half of the fitted maximal effect; nearly all actives have a fitted effect of over 75% in size
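MLSMR compounds (23 nl, pin-transferred) preincubated 10 min at room temperature with a 500nM (2x) first reagent, then RGS4 at 900nM (2x) plus Transcreener GDP mix added; fluorescence polarization (620/688 nm) read before and after 90 min at 30 °C.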
Six1-Eya2 blk – blocks human Six1 binding to Eya2; Q15475+O00167; AlphaScreen GST-Six1/His-Eya2 binding, biochemical; hits give low values; activity change, % (concentration not given with the values); actives 0.56% (n = 360,000); AID 651725; in the data active means activity change below about -65%; inconclusive means mostly about -30% to -63%
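AlphaScreen with GST-Six1 and His-Eya2 (5X mix: 250 nM and 500 nM), glutathione donor and nickel acceptor beads; buffer 50 mM Tris pH 8.0, 300 mM NaCl, 1 mM TCEP; 1 h at 37 C in the dark.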
Eya2 inh – blocks the phosphatase activity of human Eya2. O00167. recombinant Eya2, OMFP fluorescence dephosphorylation (OMFP is methylfluorescein phosphate). Potency, µM (doses to about 76.9 µM), inactives show top-dose activity, negative = inhibition, most hits filed as inhibitors. actives 0.006% (n = 330,000). AID 488837; further: potency means the concentration at half of the fitted maximal effect
Target sequence (O00167 whole entry, looked up): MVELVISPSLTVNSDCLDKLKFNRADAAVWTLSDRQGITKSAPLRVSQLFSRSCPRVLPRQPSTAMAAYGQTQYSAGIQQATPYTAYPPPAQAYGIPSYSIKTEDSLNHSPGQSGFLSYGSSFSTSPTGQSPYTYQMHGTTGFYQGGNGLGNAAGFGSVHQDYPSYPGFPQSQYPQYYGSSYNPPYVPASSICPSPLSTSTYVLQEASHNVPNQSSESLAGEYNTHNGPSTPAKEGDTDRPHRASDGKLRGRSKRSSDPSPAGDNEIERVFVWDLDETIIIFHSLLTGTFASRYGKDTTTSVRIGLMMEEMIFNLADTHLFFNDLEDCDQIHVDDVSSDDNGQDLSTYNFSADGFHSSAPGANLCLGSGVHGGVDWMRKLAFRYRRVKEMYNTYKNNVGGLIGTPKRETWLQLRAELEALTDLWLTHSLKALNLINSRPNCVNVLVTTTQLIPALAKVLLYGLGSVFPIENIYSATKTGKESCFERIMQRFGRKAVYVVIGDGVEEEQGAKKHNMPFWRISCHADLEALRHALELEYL
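Eya2 (0.2 uM) preincubated 10 min at ambient with compound, then OMFP substrate added at 50 uM; 10 min reaction in 50 mM HEPES pH 7.5, 50 mM NaCl, 5 uM MgCl2, 0.05% BSA, 1 mM DTT. Fluorescence read at Ex 485/Em 525 nm.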
PI4K2A inh – inhibitors of human PI4K2A | Q9BTU6 | actives 0.13% (n = 420,000) | purified PI4K2A, ADP-Glo luminescence, 1 h; hits give low values | activity change, negative = inhibition, % at 76.9 µM; in the data active means activity change below about -50%; inconclusive means mostly about -30% to -49%;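 further: -100% = wells without enzyme as full effect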
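ADP-Glo luminescence measured ADP generated by PI4K2A enzyme (4 ug/mL before mixing) with 1.2 mM PI substrate (pre-mix) and 300 microM ATP (pre-mix). Tris pH7.5 buffer with MgCl2, Triton X-100; 1 h reaction at ambient temperature.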
CtBP-E1A inh – CtBP/E1A binding inhibition; AlphaScreen GST-E1A/His-CtBP binding, 1536-well; hits give low values; activity change, % (no concentration beside the values); actives 0.49% (n = 340,000); AID 651724; in the data active means activity change below about -65%; inconclusive means mostly about -30% to -63%
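In 5 uL wells, 23 nL compound meets equimolar GST-E1A and His-CtBP (5X stock 125 nM each) for 2 h, 37 °C. Beads (5X, 50 ug/mL) then 1 h, 37 °C, dark.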
USP2a inh – inhibitors of human ubiquitin-specific protease USP2a; actives 0.01% (n = 330,000); USP2 core, Ub-CHOP2 coupled fluorogenic reporter, 485/531; Potency, µM (top dose mostly 38.3 µM), without a hit: top-dose activity change, negative = inhibition, most hits filed as inhibitors;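 further: potency means the concentration at half of the fitted maximal effect; plate controls were DMSO wells for no effect and full inhibition by NEM control for full effect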
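Deubiquitinase activity read as fluorescence (485/531 nm) after Ub-CHOP2 cleavage activates the enterokinase reporter on its substrate; USP2 core 10nM, Ub-CHOP2 and substrate 25nM each, 30min compound preincubation then 60min RT; data normalized to NEM, curves fitted.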
* marks the source's active call; other numbers are inactive results; i = inactive; ? = inconclusive; · = no result shown; ! = not confirmed by another sample; [ ] = remark or other dose. Unless noted, the call rests on the fitted dose curve; in most records, active means well fitted curve in the direction sought with a large enough effect; inconclusive means small, poorly fitted or top-dose-only effect, or another doubt; inactive means no such curve, though single readings can be large; an effect the other way counts as inactive or inconclusive. Unless noted, on the % scale 0 is the no-effect control and ±100 the full control effect.

SMILES	RGS4 inh	Six1-Eya2 blk	Eya2 inh	PI4K2A inh	CtBP-E1A inh	USP2a inh
c1ccc(-c2csc(Nc3ccccn3)n2)cc1	-12%	-3	-3%	-5	-14	2%
O=C(COc1ccccc1)Nc1nc(-c2cccnc2)cs1	-5%	-4	6%	-3	-2	0%
O=S1(=O)N=C(N(CCO)/N=C/c2ccc(Br)cc2)c2ccccc21	15%	?	11%	-2	?	-2%
O=C(Cc1ccccc1)Nc1nc2ccc(Cl)cc2c2nc(-c3ccco3)nn12	38µM*	·	·	·	·	·
CCc1ccc(-c2nn(CC(=O)NCc3ccccc3)c3c2cnc2ccc(C)cc23)cc1	-1%	·	·	-6	·	·
CCOc1cc(C2NC(=O)c3c(sc4c3CCN(C)C4)N2)ccc1OC(=O)c1ccccc1Cl (stereo unspecified)	-37%	·	·	3	·	·
Cc1ccc(C(=O)O/N=C(\N)c2ccccn2)c(C)c1	9%	-15	11%	-85*	-28	1%
CC1(c2ccccc2)NC(=O)N(CC(=O)NNC(=O)c2ccccc2)C1=O (stereo unspecified)	27%	2	5%	0	1	0%
CC(C)COc1ccc(C(=O)Nc2cc(-c3ccccc3)no2)cc1	6%	·	·	0	·	·
Cc1n[nH]c(=S)n(/N=C/c2ccccn2)c1=O	6%	-79*	2%	2	-87*	-3%
Oc1ccc(/C=C/c2ccc3ccccc3n2)cc1	-4%	9	-1%	-75*	·	-2%
COc1ccc(N2C(=O)c3ccccc3NC(=O)C2C(=O)Nc2ccc(N3CCOCC3)cc2)cc1 (stereo unspecified)	·	0	·	0	10	·
NC(=O)N=Nc1c(O)[nH]c2ccc([N+](=O)[O-])cc12	-1%	?	7%	5	-72*	-6%
COc1ccccc1NCCC(=O)O	20%[11.4 µM]	3	-19%	0	0	7%
CCOC(=O)C1CCN(C(=O)C(C)(C)NC(=O)Nc2ccc(N(C)C)cc2)CC1	·	·	·	-16	·	·
O=S1(=O)N=C(N(CCO)/N=C/C=C/c2ccccc2)c2ccccc21	-12%	-85*	-1%	3	-89*	1%
Clc1ccc(-c2ccc(SCc3ccccn3)nn2)cc1	-17%	-1	-4%	-1	-1	1%
O=Cc1ccc(OC(=O)c2cccnc2)cc1	-2%	-65*	-3%	-4	-10	-4%
COc1ccc(-c2cc(C(=O)OCC(=O)c3cccc([N+](=O)[O-])c3)c3cc(C)ccc3n2)cc1	22%	2	6%	0	-6	2%
CCN1CCN(c2ccc(S(=O)(=O)N3CCCCC3)cc2NC(=O)c2cccc(C(F)(F)F)c2)CC1	-3%	3	-4%	4	-2	-3%
Cc1cc(C)c(S(=O)(=O)/N=C2\C=C(Nc3ccc(C(=O)O)cc3)C(=O)c3ccccc32)c(C)c1	-20%	?	-28%	?	-72*	-11%
Cc1nc(Cl)cc(N/N=C/c2ccc(O)cc2O)n1	-22%	-67*	7%	-2	-81*	1%
COc1ccc(CN2C(=O)CN(S(C)(=O)=O)CC2(C)c2nnnn2C2CCCCC2)cc1 (stereo unspecified)	·	·	·	0	·	·
COc1ccc2cc3cc(C(=O)N4CCN(c5cccc(Cl)c5)CC4)sc3nc2c1	-16%	·	·	1	·	·
COc1ccccc1C=C1CCc2ccccc2C1=O	·	-3	·	-63*	1	·
SMILES	RGS4 inh	Six1-Eya2 blk	Eya2 inh	PI4K2A inh	CtBP-E1A inh	USP2a inh
CC(=O)c1cccc(NC(=O)Cn2ccn3nc(-c4ccccc4)cc3c2=O)c1	5%	·	·	-7	·	·
COC(=O)/C=C/c1ccccc1CN1[C@@H](CC(=O)OC)c2ccccc2S1(=O)=O	-11%	-24	6%	4	-83*	-1%
O=C(Nc1nc2ccccc2[nH]1)c1ccc(S(=O)(=O)N2CCOCC2)cc1	7%	-1	6%	6	·	3%
COC(=O)c1ccc(Cl)cc1NC(=O)N(Cc1ccc(C)o1)C1CCN(C(C)=O)CC1	2%	·	·	-1	·	·
c1ccc(N2CCN(c3nc(-c4ccccn4)nc4ccccc34)CC2)cc1	-23%[11.4 µM]	-67*	13%	-7	-71*	1%
O=C1/C(=C/c2ccco2)SC(=S)N1c1cccnc1	?	-71*	-19%	-26	-29	-10%
Cc1cc(N)c2ccccc2[n+]1CCCCCCCCCC[n+]1c(C)cc(N)c2ccccc21	24µM*	·	1%	-3	·	·
CCC(=O)NC(c1ccc(C)cc1)c1cc([N+](=O)[O-])c2cccnc2c1O (stereo unspecified)	?	-85*	1%	-18	-87*	0%
Cc1ccc2c(Br)cc(Br)c(O)c2n1	·	·	·	-4	·	·
CCNc1ccc2noc3c2c1C(=O)c1ccccc1-3	-41%	-74*	?	-22	-72*	?
CCCn1nnc(NC(=S)NC(=O)c2ccc(-c3ccc(Br)cc3)o2)n1	-28%	2	4%	4	-3	1%
Cc1nc(Cl)cc(N/N=C/c2ccc(O)cc2)n1	-19%	-3	?	-2	·	-2%
O=C1C(=Cc2ccccc2Cl)CCc2ccccc21	·	-1	·	-78*	-14	·
O=c1[nH]cnc2c1sc1nc3c(c(-c4ccc(Cl)cc4)c12)CCC3	17%	?	4%	0	-71*	4%
CC1(C(=O)NS(=O)(=O)C2CC2)CCCN(C(=O)c2ccc(F)cc2Cl)C1 (stereo unspecified)	·	6	·	-2	-2	·
Cc1cccc(C)c1NC(=O)CSc1nnc(-c2ccco2)c(-c2ccco2)n1	?	-67*	-13%	-22	-26	-21%
Cc1ccc(NC2CCCN(C(=O)CCC3=NNC(=O)CC3)C2)cc1C (stereo unspecified)	1%	9	4%	-3	0	2%
O=C(N/N=C/c1c(O)ccc2ccccc12)c1ccc(Br)o1	?	?	?	-3	?	3%
O=C(O)Cc1c[nH]c2ccc(O)cc12	21µM*!	-1	8%	2	1	·
O=C(CCC(=O)Nc1cccc(Cl)c1)N/N=C/c1cc([N+](=O)[O-])ccc1O	6%	?	0%	-3	-2	0%
CN1CCN(c2ccc([N+](=O)[O-])cc2/C=N/NC(=O)c2ccc(F)cc2)CC1	-12%	-5	-22%	7	-3	2%
Clc1cc2cccnc2c2ncccc12	-8%	-67*	3%	-4	-96*	0%
CCN1/C(=C/c2ccc3ccccc3[n+]2CCCS(=O)(=O)[O-])C=Cc2cc(C)ccc21	-18%	-21	0%	-21	?	-1%
O=C(N/N=C/c1c(O)ccc2ccccc12)c1cccnc1	-8%[56.9 µM]	-67*	9%	5	-92*	12%

Compound activity deposited in PubChem by National Center for Advancing Translational Sciences (NCATS).
